Experimental data published in PubChem BioAssay AID504621 (Broad Institute, 2011).
Among all 310,000 compounds or so, about 970 (0.31%) were called active.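 How the source made its calls: active means every replicate shows inhibition above about 80%, whatever the replicate mean (limit read from the data); inconclusive means mean inhibition reaches the set limit but some replicate falls short; inactive means the rest.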 The list comes from a sample in which actives are over-represented; it also holds similar structures and randomly drawn compounds.

Experiment: reduced ATP signal of yeast carrying P. falciparum Hsp90 – S. cerevisiae, BacTiter-Glo luminescence, single point, set 2, antimalarial PfHsp90 inhibitor project, primary screen (AID 504621);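 further: yeast relying on Plasmodium falciparum Hsp90 in place of its own; 0% = DMSO neutral controls and 100% = 20 µM radicicol positive controls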
Conditions: S. cerevisiae expressing PfHsp90, growth, 48 h, at 9.4 µM, hits give high values, yeast lacking PDR1 and PDR3 efflux regulators

Structure (SMILES)	inhibition
Cc1cc(NC(=O)C(C)SCC(=O)Nc2cccc(S(=O)(=O)N3CCCCCC3)c2)no1 (stereo not drawn)	-41.5% (inactive)
O=C(Cc1ccccc1)NC(=S)Nc1ccc(N2CCCCC2)cc1	-35.9% (inactive)
CCN(/N=C/c1ccccc1)c1cc(=O)n(C)c(=O)[nH]1	-32.6% (inactive)
Cc1ccc2nc(Nc3ccccc3)cc(C)c2c1	-1.32% (inactive)
CCCCC(=O)NC(c1ccc(OC)c(OC)c1)c1ccc2cccnc2c1O (stereo not drawn)	25.2% (inactive)
COC(=O)/C=C\C(=O)Nc1cccc([N+](=O)[O-])c1	106% (active)
COc1ccc(-c2nn(-c3ccccc3)cc2/C=N/Nc2ccccn2)cc1OC	-22% (inactive)
COc1cccc(/C=N/Nc2ncc(C(F)(F)F)cc2Cl)c1O	91.5% (active)
COc1ccc(C(=O)Nc2cccc(/C=C(/CCC(=O)O)c3nc4ccccc4s3)c2)cc1	-6.48% (inactive)
CC(=O)OCC1(O)CC23CCC4c5ccoc5CCC4(C)C2CCC1C3 (stereo not drawn)	-29.4% (inactive)
C/C(=N\NC(=O)Cc1ccc(Cl)cc1)c1ccccn1	-4.85% (inactive)
COc1cccc2c1C(=O)c1c(O)c3c(c(O)c1C2=O)CC(O)(C(C)=NNC(=O)c1ccc(Cl)c(Cl)c1)CC3OC1CC(N)C(O)C(C)O1 (stereo not drawn)	-3.52% (inactive)
O=C1/C(=C\c2ccc(O)cc2)CCC1CNc1ccc(Cl)cc1 (stereo not drawn)	42.3% (inactive)
FC(F)(F)c1cnc(Oc2ccccc2-c2nnc(-c3ccc(Cl)cc3)o2)c(Cl)c1	-8.43% (inactive)
Oc1ccccc1/C=N/n1c(-c2cccs2)n[nH]c1=S	-9.75% (inactive)
CC(=O)CCC(=O)c1ccc2ccccc2c1	14.9% (inactive)
CC1(C)N=C(N)NC(Nc2ccc(Cl)cc2)=N1	7.88% (inactive)
CC(C)Cn1cnc2c(SCc3ccc(Cl)cc3)nc(N)nc21	12.6% (inactive)
COc1ccc(C(=O)/C=C/c2ccc(OC3CSC3)cc2)cc1	12.6% (inactive)
COc1cc(C(=O)NCc2ccncc2)cc(Br)c1OCc1ccccc1	46.3% (inactive)
Cc1cccc(CS(=O)(=O)c2ncc(Cl)c(C(=O)Nc3ccc(F)cc3)n2)c1	105% (active)
CCCCCCCCNS(=O)(=O)CCNC1CCCCC1	21.1% (inactive)
O=C(CNC(=O)c1cc(S(=O)(=O)N2CCOCC2)ccc1N1CCCC1)Nc1ccc(F)c(F)c1	-6.44% (inactive)
CCOc1ccc(C(C)C)cc1S(=O)(=O)n1nc(C)cc1C	11.4% (inactive)
COc1cc(/C=N/O)cc(Br)c1OCc1cccc(Cl)c1	121% (active)
C[C@@H]1C[C@@H]2O[C@H]2/C=C\C=C\C(=O)Cc2c(Cl)c(O)cc(O)c2C(=O)O1	95% (active)

Structure (SMILES)	inhibition
CC(C)N(C(=O)[C@H]1C[C@H](CC(=O)NC(C)(C)C)C(=O)N2CCc3c([nH]c4ccc(Cl)cc34)[C@]12C)C(C)C	21.3% (inactive)
CCC(=O)/C(=C(/O)c1ccccc1)c1nc2ccccc2[nH]1	-12.2% (inactive)
COc1cccc(C=CC(=O)C=CC=Cc2ccccc2)c1	16.4% (inactive)
Cc1cc(OCCCC(=O)Nc2cc(S(=O)(=O)N3CCOCC3)ccc2N2CCOCC2)ccc1Cl	-7.69% (inactive)
Cc1ccc(CS(=O)(=O)c2ncc(Cl)c(C(=O)Nc3nnc(C)s3)n2)cc1	7.63% (inactive)
Oc1ccc(/C=N/N(Cc2ccccc2)c2ccccc2)cc1	96.6% (active)
CCNC(=O)N1CCCC(C(=O)c2ccc(-c3ccccc3)cc2)C1 (stereo not drawn)	-1.67% (inactive)
Cc1c[n+]([O-])ccc1[N+](=O)[O-]	4.7% (inactive)
COc1ccccc1C(=O)c1ccccc1C(=O)c1ccccc1	-29.9% (inactive)
CCOC(=O)C1CCCN(C(=O)CN(c2ccc(OC)cc2)S(=O)(=O)c2c(C)noc2C)C1 (stereo not drawn)	14.1% (inactive)
Cc1cccc(C)c1NC(=O)CN(C)C(=O)CCC(=O)c1ccccc1	3.14% (inactive)
O=S(=O)(Nc1ccc2ccccc2c1)N1CCCCC1	2.41% (inactive)
Cc1nn(-c2ncccn2)c2c1C(=O)CC(C)(C)C2Br (stereo not drawn)	-6.87% (inactive)
O=C(CC(n1cncn1)C(Cl)(Cl)Cl)c1ccc([N+](=O)[O-])cc1 (stereo not drawn)	123% (active)
COc1ccc(NC(=O)N2CCCC(c3nc(-c4ccc(F)cc4)no3)C2)cc1 (stereo not drawn)	-5.6% (inactive)
O=C(CSc1ccc(-c2ccc(-n3cccn3)cc2)nn1)Nc1ccc([N+](=O)[O-])cc1	2.41% (inactive)
Cc1ccc2c(O)c(Cc3ccccc3)c(=O)[nH]c2n1	-3.48% (inactive)
COc1ccc(-c2ccc3c(c2)[C@@H]2C[C@H](N(C)S(=O)(=O)c4ccccc4)[C@H]([C@H](C)O)C(=O)N2CC3)cc1	6.39% (inactive)
CC(C)(C)OC(=O)N1CCC(C(=O)Nc2cccc(C(=O)NCCc3ccccc3)c2)CC1	5.32% (inactive)
COc1ccc(-c2nc3cc(C)ccn3c2NC2CCCCC2)cc1SC1CCCCC1	9.74% (inactive)
CC[C@@H]1Cc2cc(O)ccc2C2=C1c1ccc(O)cc1C[C@H]2CC	108% (active)
C#CCOCCOCCOCCNc1nc(N2CCOCC2)nc(N2CCN(C(=O)[C@H](Cc3ccc(O)cc3)n3cc(CCO)nn3)CC2)n1	2.07% (inactive)
C=CC[C@@H](Cc1ccc(F)cc1)C(=O)OC[C@H]1CCCN1C(=O)[C@H](CC=C)CC(=O)N(CCO)Cc1ccccc1	6.25% (inactive)
O=C(NNc1nc(N2CCCC2)nc(N2CCCC2)n1)c1ccccc1	16.9% (inactive)
O=C(NCc1ccc2c(c1)OCO2)c1c(-c2ccsc2)sc2ccccc12	20.1% (inactive)
Oc1ccc(N=Nc2nccs2)c(O)c1	4.56% (inactive)

Structure (SMILES)	inhibition
O=C(/C(=C/c1cccc(Cl)c1)c1nc2ccccc2[nH]1)c1ccccc1	86.9% (active)
CN(CCc1ccccc1)C(=O)c1cccc(NC(=O)Cc2cccc(NC(=O)C3CCCN(C(=O)C4CCC4)C3)c2)c1 (stereo not drawn)	10.6% (inactive)
O=C(Cc1ccc(Cl)c(Cl)c1)Nc1ccc(SC(F)F)cc1	12.6% (inactive)
Oc1ccc2ccccc2c1N=Nc1nccs1	131% (active)
CC(C)NC(=O)c1ccc(Cl)cc1Cl	-8.78% (inactive)
CN(/N=C/c1ccccc1)C(=S)c1ccccc1	-15.5% (inactive)
CC(=O)N(C1=C(Cl)C(=O)c2ccccc2C1=O)c1ccc(C(=O)O)cc1	13.4% (inactive)
CCOC(=O)c1ccc(N2C(=O)CC(N3CCC(C(=O)OCC)CC3)C2=O)cc1 (stereo not drawn)	94.1% (active)
COc1ccc(C2=Nn3c(nnc3-c3ccccc3OC)SC2)cc1OC1CCCC1	1.24% (inactive)
O=C(/C=C/c1cccc([N+](=O)[O-])c1)N1CCN(Cc2ccccc2)CC1	0.555% (inactive)
CC1=C/C(=N\OS(=O)(=O)c2ccccc2)C=CC1=O	100% (active)
COc1ccc2sc(-c3ccc(N(C)C)cc3)c(C#CCO)c2c1	15% (inactive)
NNc1cccc(C=Cc2ccccc2)cc1=O	17.2% (inactive)
O=C(O)c1ccc(NN=CC2=C(N3CCOCC3)/C(=C/c3ccccc3)CC2)cc1	-30.6% (inactive)
C=CC(=O)Nc1ccc(Nc2ccnc(Nc3ccc(N4CCN(C)CC4)cc3)n2)cc1	1.37% (inactive)
Oc1cccc(/C=N/Nc2ccc(Cl)nn2)c1O	1.34% (inactive)
Nc1ccc2c(c1)C(O)c1ccc(Cl)cc1-2 (stereo not drawn)	-1.88% (inactive)
O=C1C=CC(=O)N1c1ccc(N2CCCCC2)cc1	109% (active)
O=S(=O)(NC1CC2CCC1C2)c1ccc(Cl)cc1 (stereo not drawn)	104% (active)
CCCCN(CCCC)CCC(O)c1cc2c(Cl)cc(Cl)cc2c2cc(C(F)(F)F)ccc12 (stereo not drawn)	110% (active)
O=C(Nc1nc(-c2ccco2)c(-c2ccco2)s1)c1ccco1	92% (active)
C#CCOCCOCCOCCNc1nc(N2CCN(C(=O)Cn3cc(CCO)nn3)CC2)nc(N2CCN(C(=O)[C@H](CCCCN)n3cc(CCCC)nn3)CC2)n1	-9.73% (inactive)
CC1(C)C(=O)CCC2(C)C1=CCC1C2C(=O)CC2(C)C1CCC2(O)C(=O)CO (stereo not drawn)	20.2% (inactive)
O=C(Nn1cnnc1)c1ccc([N+](=O)[O-])cc1	10.8% (inactive)
O=C(Nc1cccnc1)c1ccc(Cl)c([N+](=O)[O-])c1	15.1% (inactive)
COc1ccc(CCNC(=O)COc2cc(C)cc3oc(=O)c(C)c(C)c23)cc1OC	-2.49% (inactive)
